Source: PubChem BioAssay AID1430 (University of Pittsburgh Molecular Library Screening Center, 2008)
In all, about 220,000 compounds went through this assay and about 240 (0.11%) were called active.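 How the source made its calls: active means inhibition of 50% or more in the single-dose primary screen; inactive means inhibition below 50%.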 The full list was thinned out, with actives kept by preference.

Tested on: hexokinase 1 [Trypanosoma brucei]
Assay: Trypanosoma brucei hexokinase 1 inhibitors, primary screen, biochemical, G6PDH-coupled NADH absorbance, MLSCN library (AID 1430)
Conditions: recombinant TbHK1, G6PDH-coupled NADH A340; at 10 µM; active compounds read high

Row | Compound | inhibition
1 | CCOC(=O)c1cccnc1NC(=O)c1ccncc1 | -3.95% (inactive)
2 | COc1ccc(C(=O)NNc2cc(C)nc(NNC(=O)c3ccc(OC)cc3)n2)cc1 | -5.16% (inactive)
3 | CCCCN(C(=O)c1ccc(OC(F)(F)F)cc1)c1c(N)n(CCC)c(=O)[nH]c1=O | 2.61% (inactive)
4 | O=C(NCCN1CCOCC1)c1cc(Sc2cccc(Cl)c2)nc2ccccc12 | -12.6% (inactive)
5 | O=C(OCC(=O)N1CCOCC1)c1ccc(N2CCOCC2)c([N+](=O)[O-])c1 | -6.48% (inactive)
6 | COc1ccc(/C=N/S(=O)(=O)c2ccccc2)cc1OC | -6.73% (inactive)
7 | CSc1ccccc1NC(=O)Cc1ccc(Br)cc1 | 32.7% (inactive)
8 | CSc1nnnn1-c1c(C)cc(C)cc1C | -0.934% (inactive)
9 | CCOC(=O)c1ccc(NNC(C)=O)c([N+](=O)[O-])c1 | -2.98% (inactive)
10 | COc1ccc(C(C#N)Nc2ccccc2C)cc1 (configuration not stated) | 4.57% (inactive)
11 | Cc1cccc(-n2c(Cc3cc(=O)[nH]c(=O)[nH]3)nnc2SC(C)C)c1 | -4.19% (inactive)
12 | Cc1ccc(CSc2nc3[nH]ncc3c(=O)[nH]2)cc1 | -4.89% (inactive)
13 | COC(=O)C(C(=O)Nc1cccc(C)n1)C1CCCCCC1 (configuration not stated) | 5.11% (inactive)
14 | COC(=O)c1ccc(/C=N/OCC(=O)Nc2cc(F)ccc2F)cc1 | -4.64% (inactive)
15 | CCN(/N=C/c1ccc(N(C)C)cc1)c1nc2ccccc2[nH]1 | -4.95% (inactive)
16 | CC12C(=O)N(c3ccccc3)C(=O)C1C(c1ccccc1)N1CCCN12 (configuration not stated) | -4.21% (inactive)
17 | O=S(=O)(NCc1ccco1)c1cnc(Cl)c(Cl)c1 | 8.75% (inactive)
18 | C#CCOCCOCCOCCNc1nc(N2CCN(C(=O)[C@H](CCC(=O)O)n3cc(C(N)CO)nn3)CC2)nc(N2CCN(C(=O)[C@H](Cc3ccc(O)cc3)n3cc(C(N)[C@H](C)CC)nn3)CC2)n1 (some centres not stated) | -6.04% (inactive)
19 | C=CCn1c(COc2ccc(F)cc2)nnc1SCC(=O)Nc1cccc(S(N)(=O)=O)c1 | -3.84% (inactive)

Row | Compound | inhibition
20 | COC(=O)C1CCN(CC(N)=O)CC1 | 60.6% (active)
21 | Cc1ccc(Cl)c(OCC(=O)NN2CCN(C)CC2)c1 | -3.39% (inactive)
22 | CCN(CC(=O)Nc1ccc(Cl)c(S(=O)(=O)N(C)C)c1)Cc1nc2ccccc2c(=O)[nH]1 | -2.75% (inactive)
23 | C[n+]1ccccc1C1CCCC/C1=N\Nc1ccc([N+](=O)[O-])cc1[N+](=O)[O-] (configuration not stated) | -18.3% (inactive)
24 | Cc1ccc(CNC(=O)CC2Sc3ccccc3NC2=O)cc1 (configuration not stated) | -3.22% (inactive)
25 | Cc1ccc(C(=O)N/C(=C\c2ccco2)C(=O)N2CCSCC2)cc1C | -18.1% (inactive)
26 | O=C(COC(=O)[C@H](Cc1ccccc1)NC(=O)c1cccs1)Nc1cc(F)ccc1F | 6.99% (inactive)
27 | Cc1cc(C(=O)N/N=C/c2cc([N+](=O)[O-])cc(C)c2O)n[nH]1 | 1.39% (inactive)
28 | Cn1cc(/C=C/C(=O)N2CCCC(C(=O)c3ccc(C(F)(F)F)cc3)C2)cn1 (configuration not stated) | -9.79% (inactive)
29 | Cc1ccc(SC(=O)COc2ccc(C)c(C)c2)cc1 | 7.35% (inactive)
30 | Cc1nn(-c2ccccc2)c(=O)c2noc(C)c12 | -6.64% (inactive)
31 | CCCc1nc(-c2cc3cc(C)ccc3[nH]c2=O)no1 | -10.1% (inactive)
32 | COc1ccc(CCNC(=O)CN(c2ccccc2)S(C)(=O)=O)cc1 | 2.74% (inactive)
33 | COC(=O)CN1C(=O)N/C(=C/c2ccc(OC)c(C)c2OC)C1=O | -28.4% (inactive)
34 | Cc1[nH]n(C)c(=O)c1N=Nc1ccc(S(C)(=O)=O)cc1 | -42.5% (inactive)
35 | COC(=O)c1ccc(NC(=S)NN2CCOCC2)cc1 | 0.284% (inactive)
36 | CCOC(=O)N1CCC(C(N)=O)CC1 | 4.5% (inactive)
37 | Cc1c(C(N)=O)sc2ncn(CCOc3ccccc3)c(=O)c12 | -3.42% (inactive)
38 | CC(=O)O[C@]1(C(C)=O)CC[C@H]2[C@@H]3C=C(C)C4=CC(=O)CC[C@]4(C)[C@H]3CC[C@@]21C | -3.98% (inactive)

Row | Compound | inhibition
39 | Cc1ccc(-c2csc(NC(=O)c3cnccn3)n2)cc1C | -12.7% (inactive)
40 | COC(=O)NNC(=O)C1CCC(C)CC1 (configuration not stated) | -0.712% (inactive)
41 | COC(=O)c1nc(NC(=O)c2ccc(C(C)(C)C)cc2)n[nH]1 | -1.14% (inactive)
42 | O=[N+]([O-])c1cc(S(=O)(=O)N2CCCC2)ccc1NN=C1CCCC1 | 36.1% (inactive)
43 | Cc1ccc(S(=O)(=O)N(C)C)cc1NC(=O)/C=C/c1cccs1 | 5.08% (inactive)
44 | Nc1nnc(SCC(=O)NC2CCCc3ccccc32)s1 (configuration not stated) | -14.9% (inactive)
45 | CCOC(=O)C1(Cc2ccc(Cl)cc2)CCN(C(=O)C2=NNC(=O)CC2)CC1 | -7.3% (inactive)
46 | COc1ccc(C(C(=O)NC(C)(C)C)N(C(=O)Cn2nnc3ccccc32)c2ccc(C(C)=O)cc2)cc1O (configuration not stated) | -2.52% (inactive)
47 | O=C(Nc1ccc(S(=O)(=O)N2CCOCC2)cc1)c1ccc2ncsc2c1 | -11% (inactive)
48 | O=C(O)c1ccc(N=NN2CCOCC2)cc1 | 11.7% (inactive)
49 | Cc1ccc(-n2nc(N)c3c(=O)oc(N(C)C)nc32)cc1 | 0.228% (inactive)
50 | O=C(c1ccncc1)c1ccc([N+](=O)[O-])cc1 | -1.97% (inactive)
51 | CC1CCN(S(=O)(=O)c2ccc(S(=O)(=O)NCc3cccnc3)cc2)CC1 | 0.223% (inactive)
52 | COC(=O)c1c(NC(=O)COC(=O)[C@@H](NS(=O)(=O)c2ccccc2)C(C)C)sc2c1CCC2 | -13.7% (inactive)
53 | CC(O)c1nc2c(c(=O)n(C)c(=O)n2C)n1C (configuration not stated) | -12.1% (inactive)
54 | Cc1cc(C)c2nc(SCC(=O)N(C)C3CCS(=O)(=O)C3)cc(C)c2c1 (configuration not stated) | -5.97% (inactive)
55 | Cc1cccc(OC(=O)c2sc3ncn(C)c(=O)c3c2C)c1 | 2% (inactive)
56 | OCCCNC(c1ccccc1)c1ccc(O)cc1 (configuration not stated) | 0.734% (inactive)
57 | COC(=O)c1c(NC(=O)CCCC(=O)O)sc2c1CCCCC2 | -10.9% (inactive)
